Test results as given in PubChem BioAssay AID1259336 (Sattelle Laboratory, UCL Respiratory, Division of Medicine, …, 2017).
A number with no mark means an inactive call. Active and inactive are the calls of the source. Rule as the data show it: active = log2 fold change growth below about -1.8; inactive = the rest.

Assay: C. elegans growth inhibition, whole organism, log2 fold change (AID 1259336);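 also: growth scored by imaging after five days at 20 °C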
Settings: anthelmintic screen, hits give low values

Structure (SMILES) | log2 fold change growth
Cc1ccc2nc(C)c(-c3ccn(Cc4ccccc4)n3)n2c1 | 0.192
CNCC[C@H](Oc1ccc(C(F)(F)F)cc1)c1ccccc1 | 0.102
O=C(Cn1ccnc1[N+](=O)[O-])NCc1ccccc1 | 0.415
COc1ccc(C2=NN(C3CCCCCC3)C(=O)C2(C)C)cc1OCCCCOc1ccc(-c2nn[nH]n2)cc1 | -0.216
Cc1ccc2[nH]c([C@H]3CCCNC3)c(-c3ccncc3)c2c1 | 0.649
FC(F)(F)c1cccc(-c2nc3c(NCc4ccncc4)nccc3[nH]2)c1 | 0.0714
Clc1ccc(CCNc2cc(-c3ccccc3)nc3ncnn23)cc1 | -0.81
O=C(NC1=NCCS1)c1sc2cc(F)ccc2c1Cl | -0.159
O=C(c1ccco1)N(CCCn1ccnc1)c1nc2c(Cl)cccc2s1 | -2.18 (active)
c1ccc(-c2cc(N3CCCCC3)c3ccccc3n2)nc1 | -1.36
O=C(Nc1ccc(C(F)(F)F)c(C(F)(F)F)c1)c1cc(Cl)ccc1O | 0.513
CC[C@H](CO)NCCN[C@H](CC)CO | -0.0318
O=C(CCC1CCCCC1)Nc1cccc(-c2nnc(-c3ccco3)o2)c1 | 0.147
O=C1COCc2ccc(Br)cc2N1Cc1ccc(C(F)(F)F)cc1 | -0.402
Cc1ccc(NC(=O)C[C@H]2COc3ccccc3O2)cc1Cl | -0.476
Cc1nc(-c2ccccn2)nc(N(C)CCc2ccccc2)c1Cl | -0.0752
